Potency data for 31 compounds are collected here from PubChem BioAssay (NCATS).

Common to all, as to experiment: qHTS profiling for inhibitors of Plasmodium falciparum proliferation (AID 504749); further: nearly all actives have a fitted effect of over 60% in size
Common to all, as to conditions: P. falciparum in erythrocytes, SYBR Green DNA, 72 h; series mostly up to 28.7 µM
A general note: In qHTS, concentration-response curves come from the screen itself.

One experiment deals with PAD. The gist of the method:
(§1)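 SYBR Green fluorescence of parasite DNA, read after lysis and overnight dark incubation, measured growth over 72 h in erythrocyte culture at 0.3% parasitemia and 2.5% hematocrit. Data normalised to DMSO and 0.29 uM artemisinin, with plate-drift correction.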

Another experiment has as its system PC15. The gist of the method:
as §1

A further experiment relates to PC26. The gist of the method: as §1
The next experiment deals with PC49. The gist of the method:
as §1

A further experiment has as its system SC27B. The gist of the method: as §1
The next experiment deals with W2. The gist of the method:
as §1

The subject of a further experiment is TAB109. The gist of the method: as §1
A further experiment relates to TAB113. The gist of the method:
as §1

In the next experiment the test system is TAB165. The gist of the method:
as §1

Inconclusive results are not listed. Activity calls are given as the source filed them. The call rests on the fitted dose curve; in most records, active means well fitted inhibition curve with a large enough effect; inconclusive means small, poorly fitted or top-dose-only effect; inactive means flat fitted curve, though single readings scatter.
Potency means the concentration at half of the fitted maximal effect.

With `O=C(CCCN1CCN2CCCC2C1)c1ccc(F)cc1` (stereo unspecified), the Potency result in the experiment on PAD, in the experiment with PC15, in the experiment on PC26, in the experiment with PC49 and in the experiment on SC27B was “inactive” throughout. Besides, the Potency with W2 is 6.01 µM (active).

As to `O=C(O)CCC/C=C\C[C@@H]1[C@@H](/C=C/[C@@H](O)COc2cccc(C(F)(F)F)c2)[C@H](O)C[C@@H]1O`, the Potency entry in the experiment with PAD, in the experiment with PC15, in the experiment on PC49, with SC27B, with TAB109 and in the experiment with TAB113 was “inactive” each time. Besides, the Potency entry with TAB165 was “inactive”.

As to `O=C1NCCN1c1ncc([N+](=O)[O-])s1`, the Potency entry in the experiment on PAD, in the experiment on PC15, in the experiment with PC26, with SC27B, in the experiment on TAB113 and with TAB165 was “inactive” each time. For the same compound, in the experiment with W2, the Potency result is “inactive”.

For the compound `CC(=O)Nc1c(I)c(C(=O)O)c(I)c(N(C)C(C)=O)c1I`, the Potency result in the experiment with PAD, in the experiment with PC15, in the experiment with PC26, in the experiment on PC49, with TAB109 and with TAB113 was “inactive” throughout. Besides, the Potency result with TAB165 and with W2 was “inactive” each time.

For the compound `Cc1cccc(Nc2ncccc2C(=O)O)c1C`, the Potency entry in the experiment on PAD, in the experiment on PC15, in the experiment with PC26, in the experiment with PC49, in the experiment with SC27B and in the experiment with TAB165 was “inactive” in each case. Moreover, the Potency result in the experiment with W2 is “inactive”.

Turning to `O=C1CCC(c2ccccc2)(C2CCN(Cc3ccccc3)CC2)C(=O)N1` (stereo unspecified), the Potency entry in the experiment with PAD, with PC15, with PC26, with PC49, in the experiment on SC27B and in the experiment on TAB113 was “inactive” throughout. In addition, the Potency entry in the experiment with TAB165 is “inactive”. Further, in the experiment on W2, the Potency was 6.75 µM (active).

With `CCCCC/C=C\C/C=C\C/C=C\CCCCC(=O)O`, the Potency result in the experiment on PAD, with PC15, in the experiment with PC26, in the experiment with PC49, in the experiment with SC27B and in the experiment on TAB109 was “inactive” each time. The Potency result with TAB165 and with W2 was “inactive” throughout.

Consider `CCSc1ccc2c(c1)N(CCCN1CCN(C)CC1)c1ccccc1S2`, for which the Potency entry with PAD, in the experiment with PC15, with PC26, in the experiment on PC49, with TAB109 and in the experiment on TAB165 was “inactive” throughout.

Take `CC(C)C1=CC2=CC[C@@H]3[C@](C)(CCC[C@@]3(C)C(=O)O)[C@H]2CC1`: the Potency entry in the experiment with PAD, in the experiment with PC15, in the experiment with PC49, in the experiment on SC27B, with TAB109 and in the experiment with TAB113 was “inactive” throughout. Moreover, the Potency entry with TAB165 and in the experiment with W2 was “inactive” in each case.

In the case of `CO/N=C(\C(=O)N[C@@H]1C(=O)N2C(C(=O)[O-])=C(C[n+]3cccc4c3CCC4)CS[C@H]12)c1csc(N)n1`, the Potency entry with PAD, with PC15, in the experiment with PC26, with PC49, with SC27B and in the experiment on TAB109 was “inactive” in each case. The Potency entry in the experiment on TAB165 and in the experiment with W2 was “inactive” each time.

With `CCC(=O)c1ccc2c(c1)N(CCCN1CCN(CCO)CC1)c1ccccc1S2`, the Potency in the experiment with PAD is 8.91 µM (active); with PC15 it was 7.08 µM (active); in the experiment with PC26 it was 7.57 µM (active); with PC49, 10 µM (active); in the experiment on TAB165, 10 µM (active); in the experiment with W2, 5.36 µM (active).

For the compound `CC(C)Cc1ccc([C@@H](C)C(=O)NS(C)(=O)=O)cc1`, the Potency entry with PAD, with PC15, with PC26, in the experiment with PC49, with SC27B and with TAB113 was “inactive” in each case. Moreover, the Potency result in the experiment with TAB165 and in the experiment on W2 was “inactive” in each case.

For the compound `CCOC(=O)[C@@H](N)CS`, the Potency result in the experiment on PAD, with PC15, with PC26, in the experiment with SC27B, in the experiment on TAB109 and in the experiment with TAB113 was “inactive” throughout. In addition, the Potency entry in the experiment on TAB165 and with W2 was “inactive” in each case.

For the compound `CSCCC(N)C(=O)O` (stereo unspecified), the Potency result in the experiment on PAD, with PC15, with PC49, in the experiment with SC27B, in the experiment with TAB109 and in the experiment with TAB113 was “inactive” in each case. In addition, the Potency result in the experiment with TAB165 and in the experiment on W2 was “inactive” in each case.

As for `CC(C)(C)CC(C)(C)c1ccc(OCCO)cc1`, the Potency entry in the experiment on PAD, in the experiment with PC15, with PC26, in the experiment with PC49, in the experiment with SC27B and with TAB109 was “inactive” each time. The Potency result in the experiment on TAB113 and with W2 was “inactive” throughout.

For `c1ccc2c(c1)Sc1ccccc1N2CCN1CCCC1`, the Potency was 7.94 µM (active) with PAD; 11.2 µM (active) in the experiment with PC15; 12 µM (active) in the experiment with PC26; 8.91 µM (active) in the experiment on SC27B; 8.91 µM (active) in the experiment on TAB109; 5.01 µM (active) with TAB113. Moreover, the Potency was 7.08 µM (active) in the experiment with TAB165 and 1.69 µM (active) in the experiment with W2.

As to `CC1CC(O)CC(C)(C)C1` (stereo unspecified), the Potency result in the experiment on PAD, with PC15, in the experiment with PC49, in the experiment on SC27B, with TAB109 and with TAB113 was “inactive” throughout. The Potency result in the experiment on TAB165 and with W2 was “inactive” throughout.

`O=C1N=C2SCCN2C(=O)C1Cc1ccc(Cl)cc1` (stereo unspecified): the Potency entry in the experiment on PAD, in the experiment with PC15, with PC49, with SC27B, in the experiment on TAB109 and in the experiment with TAB113 was “inactive” each time. The Potency result with TAB165 and with W2 was “inactive” each time.

As to `CN1C(=O)C[C@@H](C(=O)N[C@@H](Cc2cnc[nH]2)C(=O)N2CCC[C@H]2C(N)=O)NC1=O`, the Potency result in the experiment with PAD, with PC15, in the experiment with PC26, in the experiment on PC49, in the experiment on SC27B and with TAB109 was “inactive” each time. For the same compound, the Potency entry in the experiment with TAB113, in the experiment with TAB165 and with W2 was “inactive” each time.

Regarding `Cc1cc(C(=O)NCCc2ccc(S(=O)(=O)NC(=O)NN3CCCCCC3)cc2)no1`, the Potency entry in the experiment on PAD, with PC15, in the experiment with PC49, in the experiment with SC27B, in the experiment on TAB109 and with TAB113 was “inactive” throughout. Besides, the Potency result with TAB165 and in the experiment with W2 was “inactive” each time.

For the compound `COc1ccc(/C=N/NC(=O)c2ccncc2)c(C(=O)O)c1OC`, the Potency result in the experiment with PAD, in the experiment on PC15, in the experiment with PC26, in the experiment with PC49, with SC27B and with TAB113 was “inactive” each time. For the same compound, the Potency result in the experiment on TAB165 and in the experiment with W2 was “inactive” throughout.

As for `CCOC(=O)c1cc(-c2ccccc2)nc2ccc(C)cc12`, the Potency entry in the experiment on PAD, with PC15, with PC26, in the experiment with PC49, in the experiment with SC27B and with TAB165 was “inactive” throughout. Moreover, the Potency result in the experiment on W2 was “inactive”.

Turning to `O=C(Nc1ccc(O)cc1)c1ccccc1O`, the Potency entry with PAD, with PC15, with PC26, in the experiment on PC49, in the experiment with SC27B and in the experiment on TAB109 was “inactive” in each case. For the same compound, the Potency entry in the experiment with W2 is “inactive”.

Consider `OCC1(CO)COC(C(Cl)(Cl)Cl)OC1`, for which the Potency result with PAD, with PC15, with PC26, in the experiment on PC49, with SC27B and in the experiment with TAB113 was “inactive” in each case. The Potency entry with TAB165 and with W2 was “inactive” throughout.

`Cn1cc(NC(=O)c2cc(NC(=O)c3cc(NC=O)cn3C)cn2C)cc1C(=O)NCCC(=N)N`: the Potency in the experiment on PAD was 5.01 µM (active); in the experiment with PC15, 7.08 µM (active); with PC26 it was 13.5 µM (active); with SC27B it was 11.2 µM (active); in the experiment on TAB109, 5.01 µM (active); with TAB113, 5.01 µM (active). Moreover, the Potency in the experiment with TAB165 was 5.01 µM (active); with W2, 4.78 µM (active).

With `O.O.O.O.O.O.O.O=S(=O)([O-])[O-].[Co+2]`, the Potency entry in the experiment with PAD and in the experiment with PC15 was “inactive” throughout. Moreover, the Potency is 7.94 µM (active) with PC49; 7.94 µM (active) in the experiment on SC27B; 7.94 µM (active) in the experiment with TAB109; 6.31 µM (active) in the experiment with TAB113; 10 µM (active) in the experiment with TAB165; 5.36 µM (active) in the experiment on W2.

In the case of `CC(C)=CCC/C(C)=C/CC/C(C)=C/CC/C=C(\C)CC/C=C(\C)CCC=C(C)C`, the Potency result in the experiment on PAD, with PC15, with PC26, in the experiment with SC27B, in the experiment with TAB109 and in the experiment on TAB113 was “inactive” each time. For the same compound, the Potency result in the experiment with TAB165 was “inactive”.

As to `CN1c2c(nc(N)[nH]c2=O)NCC1CNc1ccc(C(=O)NC(CCC(=O)O)C(=O)O)cc1` (stereo unspecified), the Potency entry with PAD, in the experiment with PC15, in the experiment on PC26, with PC49, with SC27B and in the experiment with TAB109 was “inactive” each time. Besides, the Potency result in the experiment on TAB165 and in the experiment with W2 was “inactive” throughout.

With `CCN(CC)C(=O)c1cccnc1`, the Potency entry in the experiment on PAD, in the experiment on PC15, with PC49, in the experiment on SC27B, in the experiment on TAB109 and in the experiment on TAB113 was “inactive” each time. The Potency result with TAB165 and in the experiment with W2 was “inactive” throughout.

With `OCCOCCOCCO`, the Potency result in the experiment with PAD, in the experiment with PC15, in the experiment with PC49, with SC27B, in the experiment on TAB109 and in the experiment on TAB113 was “inactive” each time. Also, the Potency result in the experiment on TAB165 and in the experiment with W2 was “inactive” throughout.

With `C#C[C@]1(O)CC[C@@H]2[C@H]3CCC4=CC(=O)CC[C@H]4[C@H]3C(=C)C[C@@]21CC`, the Potency result in the experiment on PAD, with PC15, in the experiment with PC49, with SC27B, in the experiment with TAB109 and in the experiment with TAB113 was “inactive” in each case. For the same compound, in the experiment with TAB165, the Potency result is “inactive”.
